In all, about 310,000 compounds went through this assay and about 14,000 (4.5%) showed an effect of 50% or more. The effect is printed as a negative number. The sample as a whole holds a higher share of strong results than the screen did.
target: human ether-à-go-go-related gene (hERG) potassium channel (human, UniProt Q12809); assay: primary screen, population patch clamp on CHO cells stably expressing hERG; higher = less effect of the substance
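Further: peak tail current of the secondary pulse compared with the same well before compound.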

human ether-à-go-go-related gene (hERG) potassium channel, sequence (Q12809 whole entry, looked up): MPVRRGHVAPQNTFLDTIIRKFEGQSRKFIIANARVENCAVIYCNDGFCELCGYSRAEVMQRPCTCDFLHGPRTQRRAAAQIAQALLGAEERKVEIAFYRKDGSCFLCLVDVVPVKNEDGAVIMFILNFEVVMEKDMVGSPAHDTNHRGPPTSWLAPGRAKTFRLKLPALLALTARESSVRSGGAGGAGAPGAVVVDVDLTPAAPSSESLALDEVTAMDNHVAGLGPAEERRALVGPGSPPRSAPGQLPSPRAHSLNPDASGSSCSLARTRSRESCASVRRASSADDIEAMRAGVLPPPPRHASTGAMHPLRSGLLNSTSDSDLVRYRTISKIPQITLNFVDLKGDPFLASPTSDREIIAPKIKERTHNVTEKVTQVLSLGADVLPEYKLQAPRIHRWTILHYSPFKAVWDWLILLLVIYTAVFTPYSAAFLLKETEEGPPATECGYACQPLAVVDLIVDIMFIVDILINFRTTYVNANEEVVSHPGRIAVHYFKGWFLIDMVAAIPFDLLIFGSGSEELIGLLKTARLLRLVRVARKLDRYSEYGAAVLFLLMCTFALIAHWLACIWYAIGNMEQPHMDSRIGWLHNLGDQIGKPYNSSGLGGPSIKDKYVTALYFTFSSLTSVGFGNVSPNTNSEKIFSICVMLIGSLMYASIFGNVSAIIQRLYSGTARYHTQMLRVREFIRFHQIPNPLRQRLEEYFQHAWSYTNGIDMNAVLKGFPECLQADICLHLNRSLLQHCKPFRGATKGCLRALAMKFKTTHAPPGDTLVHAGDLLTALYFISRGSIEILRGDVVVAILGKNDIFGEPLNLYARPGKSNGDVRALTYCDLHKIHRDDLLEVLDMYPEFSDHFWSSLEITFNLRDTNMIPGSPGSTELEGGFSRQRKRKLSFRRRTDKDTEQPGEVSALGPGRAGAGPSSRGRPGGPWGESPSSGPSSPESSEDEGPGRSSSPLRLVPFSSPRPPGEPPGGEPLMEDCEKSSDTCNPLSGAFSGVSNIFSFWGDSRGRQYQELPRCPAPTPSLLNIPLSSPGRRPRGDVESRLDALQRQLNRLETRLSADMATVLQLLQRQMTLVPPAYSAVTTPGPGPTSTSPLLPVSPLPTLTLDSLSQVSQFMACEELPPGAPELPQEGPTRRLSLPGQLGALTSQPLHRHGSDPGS

Row | Compound | hERG current change (%, negative = inhibition) at 10uM
1 | COc1ccc(-n2c(C)cc(C(=O)CN3CCCCC3)c2C)cc1 | 1.6%
2 | O=C(CN1CCN(c2ccccc2O)CC1)Nc1ccc([N+](=O)[O-])cc1Br | -6.3%
3 | COc1ccc(C2=Nn3c(nnc3-c3ccccc3)SC2)cc1OC | 7.08%
4 | c1ccc(Cn2nc(-c3ccccc3)nc2-c2ccccc2)cc1 | -2.5%
5 | Cc1nnc(-c2ccccc2)nc1N1CCOCC1 | -10.2%
6 | CCc1ccccc1NC(=S)NC1CC2CCC(C1)N2Cc1ccc(F)cc1 (stereo not drawn) | -42%
7 | CCOC(=O)c1sc(SCC(=O)Nc2ccc(N(C)C)cc2)nc1N | -13%
8 | Cc1ccccc1NC(=O)C1CCN(c2cc(-c3ccccc3)nc3ncnn23)CC1 | -8.86%
9 | Cc1cc(OCC(O)CN2CCc3ccccc3C2)ccc1Cl.Cl (stereo not drawn) | -53.4%
10 | Cc1cccc(OCc2nnc(SCC(=O)O)n2Cc2ccccc2)c1 | 28.1%
11 | O=C(NCc1ccncc1)c1ccc(Cl)c(S(=O)(=O)N2CCOCC2)c1 | 12.4%
12 | O=c1[nH]c(Nc2ccccc2Cl)cc2ccccc12 | 10.9%
13 | COCCNC(=O)C1CC(c2cccc([N+](=O)[O-])c2)=NO1 (stereo not drawn) | 15.8%
14 | O=C(c1ccccc1)c1ccc(N2CCN(C(=O)c3cccc(F)c3F)CC2)c(F)c1 | -37.9%
15 | CCc1ccc(CNCc2ccc(OCC(O)CN(C)Cc3ccccc3)cc2)nc1 (stereo not drawn) | -17.4%
16 | O=C(c1ccccc1-c1nc(-c2ccc(Cl)cc2)no1)N1CCCC1 | 0.639%
17 | Cc1cc(/C=C(\C#N)C(=O)NCCc2c[nH]c3ccccc23)c(C)n1C | 3.85%
18 | COc1ccccc1OCCNC(=O)CSC(=S)N1CCCC1 | -4.17%
19 | CCOC(=O)N1CCN(C(=O)/C(=C/c2cccc3ccccc23)NC(=O)c2ccc(OC)c(OC)c2)CC1 | -3.14%
20 | COC(=O)c1[nH]c2ccccc2c1NC(=O)CN1CCN(C/C=C/c2ccccc2)CC1 | -76.4%
21 | Cc1ccc(OCC(=O)NNC(=O)C2CCN(c3ncccn3)CC2)cc1 | -18.6%
22 | O=C(Nc1cccc(S(=O)(=O)N2CCCCCC2)c1)C1CCN(C(=O)c2ccc(F)cc2)CC1 | -88%
23 | O=C(N/N=C/c1ccc(Br)s1)c1cccc([N+](=O)[O-])c1 | 12.2%
24 | CC1(C)OC(C)(C)/C(=C/Nc2ccccc2)C1=O | 10.2%
